# Hits are enriched below; roughly 1.9% of the tested compounds scored in any of these assays.
# PABP polyA inh = PABP-poly(A) binding inhibition; AID 2014; PABP-poly(A) RNA binding, fluorescence polarization; inhibition, % at 35 µM; hit rate 1% among 290,000;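 note: calls also rest on retests at 20 µM and on dose response follow-up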
# GRK2 aptamer HTS = human GRK2 inhibition via aptamer displacement; AID 488847; inhibition of aptamer binding, % at 10 µM; bead flow cytometry, FAM-aptamer displacement from GRK2; hit rate 0.59% among 330,000; P25098;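 active = inhibition of aptamer binding above 40%, roughly 3 SD of noise, on plates passing a quality check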;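 note: median bead fluorescence of bound FAM aptamer so fluorescent compounds give negative values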
# Target sequence (P25098 whole entry, looked up): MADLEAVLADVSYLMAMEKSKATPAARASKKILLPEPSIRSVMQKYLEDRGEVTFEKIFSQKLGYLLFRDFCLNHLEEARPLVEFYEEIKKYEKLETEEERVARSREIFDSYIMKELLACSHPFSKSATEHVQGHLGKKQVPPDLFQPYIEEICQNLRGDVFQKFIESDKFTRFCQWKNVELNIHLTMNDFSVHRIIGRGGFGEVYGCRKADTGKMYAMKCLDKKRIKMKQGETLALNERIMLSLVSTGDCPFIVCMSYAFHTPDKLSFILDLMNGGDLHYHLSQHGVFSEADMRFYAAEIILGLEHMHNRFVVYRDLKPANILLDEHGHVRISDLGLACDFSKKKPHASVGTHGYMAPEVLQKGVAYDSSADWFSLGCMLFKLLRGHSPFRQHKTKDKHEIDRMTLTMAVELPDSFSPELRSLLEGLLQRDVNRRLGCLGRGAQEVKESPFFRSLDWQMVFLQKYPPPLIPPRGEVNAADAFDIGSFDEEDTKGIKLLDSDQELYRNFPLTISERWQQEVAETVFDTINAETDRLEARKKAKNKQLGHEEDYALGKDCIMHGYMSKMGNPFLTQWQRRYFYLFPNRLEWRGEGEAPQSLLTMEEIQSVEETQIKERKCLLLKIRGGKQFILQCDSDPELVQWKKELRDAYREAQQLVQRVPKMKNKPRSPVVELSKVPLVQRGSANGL
# PABP1 MLLE inh = inhibitors of microRNA-mediated deadenylation, human PABP1 MLLE binding. P11940. GST-MLLE / FITC-PAM2 fluorescence polarization. inhibition, % at 20 µM. hit rate 0.36% among 360,000. AID 588489; in the data active = inhibition above about 35%, passing the limit was not always enough;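 note: plate controls were DMSO wells with GST-MLLE for no effect and wells lacking GST-MLLE protein for full effect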
# PERK inh = blocks human PERK kinase | CHO PERK-DD fusion, SEAP luminescence translation reporter | hit rate 0.17% among 220,000 | inhibition, % at 5.6 µM;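 active = inhibition above the mean inhibition of all tested compounds plus 3 SD, set separately per screening campaign, cut at about 2.9% in these data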;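 note: PERK kinase domain activated by AP20187 dimerizer at 100 nM; 0% = DMSO with dimerizer and 100% = rapamycin at 8.4 µM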
# eIF4H FP inh = inhibitors of RNA binding by human eIF4H. eIF4H fluorescence polarization binding assay. Q15056. hit rate 0.94% among 290,000. inhibition, % at 35 µM. AID 2012;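 note: calls also rest on retests at 20 µM and on dose response follow-up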
# GRK2 inh confirm = human GRK2 inhibition confirmation, cherry pick 1. aptamer displacement, % at 10 µM. hit rate 4% among 2,000. bead-bound GRK2, FAM-aptamer displacement, flow cytometry. shares compounds with GRK2 aptamer HTS. AID 504451;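 active = aptamer displacement above 40%, near three times the noise of non-fluorescent compounds, on plates passing quality checks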;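 note: negative values mostly reflect intrinsic compound fluorescence rather than true enhancement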
# Aptamer quench SP = aptamer fluorescence quenching in GRK2 counter-screen | shares compounds with GRK2 aptamer HTS | Carboxyfluorescein RNA aptamer on beads, flow cytometry quenching; active compounds read low | fluorescence response (% of DMSO), % at 10 µM | 2,000 tested, under 10 active | AID 504580;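 active = compounds that quench the bead-bound fluorescent RNA probe, cutting fluorescence to under half of the solvent control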;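 note: counterscreen run without GRK2 so only probe quenching by compound is measured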
# GRK2 CP2 = human GRK2 inhibition confirmation, cherry pick 2; bead-bound GRK2, FAM-aptamer displacement, flow cytometry; shares compounds with GRK2 aptamer HTS; inhibition of aptamer binding, % at 10 µM; 360 tested, under 10 active;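 active = inhibition of aptamer binding above 40%, about triple the noise seen with nonglowing compounds, on plates passing quality control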;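 note: negative values mostly come from compounds that fluoresce themselves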
# FAM quench CP2 = quenches fluorescent RNA aptamer, GRK2 hit artifact; shares compounds with GRK2 aptamer HTS; 360 tested, under 10 active; fluorescence response vs DMSO, % at 10 µM; AID 588494; carboxyfluorescein RNA aptamer beads, flow cytometry quenching; active compounds read low;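 active = response vs DMSO under 50%, meaning signal dropped by over half, treated as fluorescence quencher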;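 note: labelled aptamer on streptavidin beads without GRK2 as a quench counter-screen; 100% = bead fluorescence of DMSO wells and lower means quenching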
# Starred values were filed as active, the others as inactive; x = not tested or not shown. Unless noted, the rule behind the calls is not given here.
SMILES,PABP polyA inh,GRK2 aptamer HTS,PABP1 MLLE inh,PERK inh,eIF4H FP inh,GRK2 inh confirm,Aptamer quench SP,others
Cc1noc(C)c1S(=O)(=O)Nc1ccc(C(=O)N2CCC(C)CC2)cc1,11,3,x,1,0,x,x,
NS(=O)(=O)c1ccc(NC(=S)N2CCN(c3ccccc3Cl)CC2)cc1,3,48*,-120,0,4,x,x,GRK2 CP2=2;FAM quench CP2=334
Cc1ccc(OCCNC(=O)CCc2ccccc2)cc1C,x,79*,-8,x,x,2,98,
Cc1cc(=O)[nH]c(SCC(=O)NC2CCCCCC2)n1,x,1,2,x,x,x,x,
O=C1NCCN(Cc2ccc(F)cc2)C1CC(=O)N1CC=C(c2ccccc2)CC1 (stereo not drawn),34,3,3,0,32,x,x,
Cc1ccc(S(=O)(=O)NCCC(=O)Nc2nnc(C)s2)cc1,-11,100*,-16,0,-3,3,102,
CCCCNC(=O)c1ccc(Cn2c(=S)[nH]c3c([nH]c4ccc(OC)cc43)c2=O)cc1,-6,25,-95,0,-8,x,x,
COc1ccc(F)cc1C1=CC(=O)C[C@H](c2ccc3c(c2)OCO3)C1,x,41*,-18,x,x,19,98,
O=C(NCc1cccnc1)c1cccc(NC(=O)c2ccco2)c1,5,0,-7,0,3,5,97,
C=CCN1C(=O)/C(=C2/Sc3ccccc3N2CC)SC1=S,8,1,0,x,44,x,x,
CC(C)(C)C1CCc2c(C(=O)NNC(=O)CCCC(=O)O)csc2C1 (stereo not drawn),-12,97*,-1,1,5,-5,100,
O=C(CCc1ccc(Oc2cc([N+](=O)[O-])cc([N+](=O)[O-])c2)cc1)N1CCCCCC1,4,1,-11,-1,3,x,x,
CCOC(=O)Cn1c(=O)n(Cc2ccco2)c(=O)c2ccc(C(=O)NC3CCCC3)cc21,8,86*,-1,1,-5,-2,103,
CN(C)/C=C/C=C1C(=O)CCCC1=O,0,42*,-5,-1,43,11,102,
COc1ccc(NC(=O)c2ccccc2[N+](=O)[O-])cc1,15,51*,-15,1,-4,x,x,GRK2 CP2=10;FAM quench CP2=98
O=C(Nc1ccncc1)c1cccc2ccccc12,-9,49*,1,0,-6,0,94,
O=C(O)Cc1ccc(NC(=O)c2ccc(NC(=O)c3ccco3)cc2)cc1,10,48*,-10,1,2,1,98,
O=C(c1cccs1)N1CCN(Cc2nc3ccccc3c(=O)[nH]2)CC1,-6,5,-4,-1,-4,x,x,GRK2 CP2=-9;FAM quench CP2=98
CC(c1ccco1)N(C(=O)C12CC3CC(CC(C)(C3)C1)C2)c1ccccn1 (stereo not drawn),7,55*,2,0,-2,-7,99,
CC(C)C[C@H](NC(=O)OC(C)(C)C)C(=O)N1CCC(C(=O)O)CC1,3,65*,1,1,-16,0,101,
Cc1cc(C)cc(NC(=O)c2cccc(NC(=O)c3ccco3)c2)c1,x,0,-3,x,x,-1,90,
Cc1c(C(=O)OCC(=O)N2CCC(C)CC2)oc2ccccc12,x,0,12,x,x,x,x,
COc1ccccc1C(=O)Nc1c2c(nn1-c1ccc(Cl)cc1)CS(=O)(=O)C2,-18,44*,-4,x,-6,x,x,GRK2 CP2=-18;FAM quench CP2=101
COc1ccc(NC(=O)CCCCCN2C(=O)[C@@H]3Cc4ccccc4CN3C2=O)cc1Cl,15,0,10,x,-6,0,99,
COC(=O)[C@H](Cc1ccccc1)NC(=O)N1CCCCCC1,7,0,7,x,3,-13,196,
SMILES,PABP polyA inh,GRK2 aptamer HTS,PABP1 MLLE inh,PERK inh,eIF4H FP inh,GRK2 inh confirm,Aptamer quench SP,others
O=C(CCS(=O)(=O)c1ccc2c(c1)NC(=O)CS2)NCCc1ccccc1,3,0,-13,x,-11,x,x,GRK2 CP2=7;FAM quench CP2=99
COc1ccc(S(=O)(=O)Nc2noc3ccccc23)cc1OC,0,0,-1,x,1,x,x,
Cc1ccc(/C=C/C(=O)NCCc2c[nH]c3ccccc23)o1,-6,94*,-25,0,-7,0,101,
Cc1ccc(N2C(=O)N(CC(=O)Nc3ccc([N+](=O)[O-])cc3)C(=O)C2C)cc1 (stereo not drawn),-6,100*,10,x,-14,x,x,GRK2 CP2=11;FAM quench CP2=99
O=C(NN1CCOCC1)c1ccc(Br)s1,11,69*,6,1,-1,0,102,
O=C(COC(=O)c1cncc(Br)c1)NC1CCCCCC1,-1,0,-5,0,9,x,x,
CC(=O)Nc1ccc(N2CCN(c3ccc(F)cc3)CC2)cc1,-7,11,-15,x,-3,-1,103,
COCc1cc(C)nc(SCc2ccc(Br)cc2)c1C#N,x,1,-2,x,x,x,x,
COc1ccc2c(c1)n([O-])c1c([n+]2=O)CCC1,21,6,x,1,38,x,x,
CC(NC(=O)c1cccc(S(=O)(=O)N2CCN(Cc3ccccc3)CC2)c1)c1ccccc1Cl (stereo not drawn),x,x,3,x,x,x,x,
CC1(c2ccccc2)CC(C)(C)N2C(=O)Cc3cccc1c32 (stereo not drawn),-4,50*,7,1,-12,1,99,
Cc1ccc(/C=C(\NC(=O)c2ccccc2)C(=O)OCc2ccccc2)cc1,-6,0,-2,0,-14,x,x,
O=C(c1cccc2ccccc12)C1CCCN(C(=O)c2ccc(N3CCOCC3)cc2)C1 (stereo not drawn),10,3,7,0,0,-2,100,
COC(=O)C1=C(C)NC(=O)/C1=C\c1cc(C)n(-c2ccc(F)cc2)c1C,43,0,5,0,30,x,x,
Cn1nc(C(=O)NCC(=O)Nc2ccc(F)c(F)c2)ccc1=O,x,x,3,x,x,x,x,
C/C(=N\OCc1ccc(C#N)cc1)c1ccc(S(=O)(=O)N(C)C)cc1,-3,47*,1,x,2,1,96,
COC(=O)CN1C(=O)C2(OCCCO2)c2cc(Br)ccc21,-3,99*,1,-1,-8,0,101,
Cc1cccc(NC(=O)CCCCCN2C(=O)[C@@H]3Cc4ccccc4CN3C2=O)c1,2,0,5,x,4,-1,98,
CC1CCN(C(=O)CSc2nc(C3CC3)nc3ccccc23)CC1,-5,0,16,x,-10,x,x,
O=C(CCC(=O)N1CCN(c2ccccc2F)CC1)N1CCN(c2ccccc2)CC1,4,0,11,x,-8,-2,99,
COC(=O)[C@H](Cc1ccccc1)NC(=O)N1CCN(Cc2ccccc2)CC1,-2,0,2,0,0,x,x,
